From PubChem BioAssay (NCI) come the findings set out here.

About 83,000 compounds went through this panel and 20% of them were active in at least one assay; those are over-represented in the sample as a whole.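 A percent growth of 40 corresponds to 60% growth inhibition; 0 means no net growth; -100 means all cells died. Active threshold: below 10.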 Unmarked numbers belong to inactive results. Activity calls are given as the source filed them.

Test systems include NCI-H23 lung; NCI-H226 lung; NCI-H322M lung; HOP-62 NSCLC; NCI-H460 lung; HOP-92 NSCLC; NCI-H522 lung; A549/ATCC NSCLC; 786-0 renal; COLO 205 colon; DU-145 prostate; K-562 leukemia; MALME-3M melanoma; MDA-MB-231 breast; RXF 393 renal; SF-268 CNS; SF-295 CNS; SF-539 CNS; UACC-257 melanoma; M14 melanoma.
Common to all, as to experiment: NCI-60 one-dose screen, 48 h (100 = growth as untreated, 0 = no growth, -100 = all killed)
Common to all, as to settings: 10 µM unless noted

For `COc1ccc(C2=NN(C(=O)COc3ccc(Cl)cc3)C(O)(c3cc(F)c(Cl)cc3Cl)C2)cc1OC` (stereo not given), the growth in the assay on NCI-H23 lung was 49.7%; in the assay with NCI-H226 lung, 82.2%; with NCI-H322M lung it was 88.8%; in the assay on HOP-62 NSCLC, 75.4%; in the assay with NCI-H460 lung, 32.9%; in the assay with HOP-92 NSCLC it was -44.8% (active). Besides, the growth with NCI-H522 lung is -66.4% (active); in the assay on A549/ATCC NSCLC, 81.3%; in the assay with 786-0 renal, -74.9% (active); in the assay with COLO 205 colon, -56.6% (active); in the assay on DU-145 prostate it was 9.5% (active); with K-562 leukemia, -66.5% (active). The growth in the assay with MALME-3M melanoma was 6.18% (active); with MDA-MB-231 breast, 30%; in the assay with RXF 393 renal it was -90.8% (active); with SF-268 CNS, 4.05% (active); with SF-295 CNS, 75.7%; with SF-539 CNS, 30.5%. Besides, the growth was 107% in the assay on UACC-257 melanoma and -13.4% (active) with M14 melanoma.

In the case of `CC(CCC(=O)O)[C@H]1CCC2C3C(=O)C[C@@H]4CC(=O)CC[C@]4(C)C3CC(=O)[C@@]21C` (stereo not given in full), the growth in the assay on NCI-H23 lung is 101%; in the assay on NCI-H226 lung, 103%; with NCI-H322M lung, 111%; in the assay with HOP-62 NSCLC, 112%; in the assay on NCI-H460 lung it was 107%; with HOP-92 NSCLC it was 96.2%. Moreover, the growth in the assay on NCI-H522 lung is 117%; with A549/ATCC NSCLC it was 98.7%; in the assay with 786-0 renal it was 106%; with COLO 205 colon, 119%; in the assay with DU-145 prostate, 114%; in the assay with K-562 leukemia, 94.2%. The growth with MALME-3M melanoma was 97.5%; in the assay with MDA-MB-231 breast, 90.7%; with RXF 393 renal, 110%; in the assay with SF-268 CNS, 110%; in the assay with SF-295 CNS, 92.9%; with SF-539 CNS it was 111%. For the same molecule, the figures for the growth in the assay on UACC-257 melanoma and in the assay with M14 melanoma were 112% and 110%, respectively.

For the molecule `CCCN1C(=O)CSC1=Nc1ccc2cc3ccc(N=C4SCC(=O)N4CCC)cc3nc2c1`, the growth was 35.8% in the assay on NCI-H23 lung; 32.2% in the assay on NCI-H226 lung; 86.4% with NCI-H322M lung; 47.6% in the assay on HOP-62 NSCLC; 36.8% in the assay with NCI-H460 lung; 57.1% in the assay with HOP-92 NSCLC. The growth with NCI-H522 lung was 31.4%; in the assay on A549/ATCC NSCLC it was 41.4%; in the assay on 786-0 renal it was 8.44% (active); with COLO 205 colon it was 36.8%; in the assay with DU-145 prostate, 83.7%; with K-562 leukemia, 21.4%. For the same molecule, the growth with MALME-3M melanoma was 33.5%; in the assay with MDA-MB-231 breast, 18.5%; in the assay on RXF 393 renal, -27.9% (active); with SF-268 CNS, 62.9%; in the assay with SF-295 CNS it was 23%; with SF-539 CNS, 46%. Besides, the growth in the assay on UACC-257 melanoma was 43.9%; in the assay on M14 melanoma, 50.7%.

Take `O=c1c2ccccc2[nH]n1Cc1ccc2c(c1)OCO2`: the growth is 106% in the assay with NCI-H23 lung; 92.6% in the assay on NCI-H226 lung; 97.6% in the assay on NCI-H322M lung; 97.1% in the assay on HOP-62 NSCLC; 0.543% (active) in the assay with NCI-H460 lung; 90.2% in the assay with HOP-92 NSCLC. In addition, the growth in the assay with NCI-H522 lung was 99.4%; in the assay with A549/ATCC NSCLC, 99.6%; with 786-0 renal, 93.3%; in the assay on COLO 205 colon, 116%; with DU-145 prostate, 112%; in the assay on K-562 leukemia, 95.9%. Also, the growth was 100% with MALME-3M melanoma; 114% with MDA-MB-231 breast; 103% in the assay on RXF 393 renal; 101% in the assay on SF-268 CNS; 104% in the assay with SF-295 CNS; 98.1% in the assay on SF-539 CNS. Also, the growth in the assay with UACC-257 melanoma was 97%; in the assay on M14 melanoma, 104%.

On to `COc1ccc2c(c1)C(=O)/C(=C/c1ccc(OCC(=O)c3ccc(Cl)cc3)cc1)O2`, for which the growth was 97.1% in the assay on NCI-H23 lung; 80.7% in the assay with NCI-H226 lung; 102% in the assay with NCI-H322M lung; 121% with HOP-62 NSCLC; 106% with NCI-H460 lung; 50.6% in the assay with HOP-92 NSCLC. Besides, the growth in the assay with NCI-H522 lung was -64.2% (active); in the assay on A549/ATCC NSCLC, 99.2%; in the assay with 786-0 renal it was 115%; in the assay with COLO 205 colon, 123%; in the assay on DU-145 prostate, 104%; in the assay with K-562 leukemia, -42.3% (active). Besides, the growth in the assay on MALME-3M melanoma was 80%; in the assay with MDA-MB-231 breast, 68.8%; in the assay on RXF 393 renal it was 74.5%; with SF-268 CNS, 108%; in the assay on SF-295 CNS, 73.7%; in the assay on SF-539 CNS, 96%. Moreover, the growth in the assay on UACC-257 melanoma was 75.1%; in the assay with M14 melanoma, 83.9%.

On to `CCCCOc1c(N)cccc1C(=O)OCCN(CC)CC`, for which the growth with NCI-H23 lung was 97.1%; in the assay with NCI-H226 lung it was 99.8%; in the assay on NCI-H322M lung, 80.7%; in the assay with HOP-62 NSCLC, 104%; with NCI-H460 lung, 105%; with HOP-92 NSCLC, 95.7%. For the same molecule, the growth in the assay on NCI-H522 lung was 76.5%; in the assay on A549/ATCC NSCLC, 97.4%; in the assay with 786-0 renal, 102%; with COLO 205 colon it was 109%; in the assay on DU-145 prostate, 103%; in the assay with K-562 leukemia it was 80.4%. Besides, the growth in the assay with MALME-3M melanoma was 100%; in the assay with MDA-MB-231 breast it was 99.3%; with RXF 393 renal, 100%; in the assay on SF-268 CNS, 95.1%; with SF-295 CNS it was 103%; with SF-539 CNS, 104%. For the same molecule, the growth in the assay with UACC-257 melanoma is 100%; in the assay on M14 melanoma it was 99.5%.

`O=[N+]([O-])c1cccc2cc(S(=O)(=O)O)ccc12`: the growth in the assay with NCI-H23 lung was 105%; in the assay on NCI-H226 lung it was 103%; with NCI-H322M lung, 107%; in the assay on HOP-62 NSCLC, 98.8%; in the assay with NCI-H460 lung, 110%; in the assay on HOP-92 NSCLC, 85%. Further, the growth in the assay with NCI-H522 lung was 83.8%; in the assay with A549/ATCC NSCLC, 74.2%; in the assay with 786-0 renal it was 100%; in the assay with COLO 205 colon it was 105%; with DU-145 prostate, 105%; in the assay with K-562 leukemia, 80.7%. In addition, the growth with MALME-3M melanoma was 102%; in the assay on MDA-MB-231 breast, 105%; with RXF 393 renal, 122%; in the assay on SF-268 CNS, 104%; in the assay on SF-295 CNS, 104%; in the assay with SF-539 CNS it was 99.4%. Further, the growth with UACC-257 melanoma is 91.9%; with M14 melanoma it was 107%.

In the case of `COc1cc2c(cc1OCCCCC(=O)Nc1ccc(-c3nc4ccccc4s3)cc1)N=C[C@@H]1CCCN1C2=O`, the growth was -11.4% (active) in the assay with NCI-H23 lung; -43.7% (active) with NCI-H226 lung; -0.382% (active) in the assay with NCI-H322M lung; -2.65% (active) in the assay on HOP-62 NSCLC; -19.5% (active) in the assay with NCI-H460 lung; -53% (active) in the assay with HOP-92 NSCLC. For the same molecule, the growth in the assay on NCI-H522 lung was -54% (active); in the assay with A549/ATCC NSCLC, -42.2% (active); with 786-0 renal, -6.44% (active); in the assay on COLO 205 colon it was -60.5% (active); in the assay on DU-145 prostate, 3.12% (active); with K-562 leukemia, -17.6% (active). The growth in the assay on MALME-3M melanoma was -80.2% (active); in the assay with MDA-MB-231 breast it was 14.7%; with RXF 393 renal, -83% (active); with SF-268 CNS, 7.56% (active); in the assay on SF-295 CNS it was 18.3%; in the assay on SF-539 CNS, -46.6% (active). The growth with UACC-257 melanoma was -47.1% (active); with M14 melanoma it was -59.3% (active).
